Reference: PubChem BioAssay (Tox21)
Records with an inconclusive call do not appear. Calls of active or inactive are those of the source. Calls come from the whole dose curve; as a rule, active = well fitted curve in the direction sought with a large enough effect in the repeat runs; inconclusive = weak or mixed curves; inactive = no such curve, though single readings can be large; an effect the other way counts as inactive or inconclusive.

What was measured:
[1] = qHTS RealTime-Glo MT Cell Viability Assay in HEK293 cells - 16 hour (AID 1224872); note: nearly all actives have a fitted effect of over 50% in size; note: potency is the fitted concentration of half-maximal effect
How it was run: (§1)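 Luminescence generated by NanoLuc from substrate produced by living HEK293 cells served as the viability signal. Each value reflects the reading at its stated time point during continuous 40 h compound exposure at 37 C.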

[2] = A CellTox Green Cytotoxicity Assay to monitor cytotoxicity in HEK293 cells - 24 hour (AID 1224875); note: nearly all actives have a fitted effect of over 45% in size; note: potency is the fitted concentration of half-maximal effect
How it was run: (§2)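 Cytotoxicity was tracked continuously in HEK293 cells by a DNA-binding dye excluded from viable cells. Compounds were transferred in DMSO 5 h after seeding; fluorescence was recorded at intervals up to 40 h.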

[3] = A CellTox Green Cytotoxicity Assay to monitor cytotoxicity in HepG2 cells - 16 hour (AID 1224876); note: nearly all actives have a fitted effect of over 45% in size; note: potency is the fitted concentration of half-maximal effect
How it was run: (§3)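 Real-time, homogeneous cytotoxicity readout: dead-cell DNA staining by CellTox Green in HepG2 monolayers, fluorescence measured at timed intervals up to 40 h of continuous compound exposure.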

[4] = A CellTox Green Cytotoxicity Assay to monitor cytotoxicity in HepG2 cells - 24 hour (AID 1224878); note: nearly all actives have a fitted effect of over 45% in size; note: potency is the fitted concentration of half-maximal effect
How it was run: as §3

[5] = A CellTox Green Cytotoxicity Assay to monitor cytotoxicity in HepG2 cells - 40 hour (AID 1224879); note: nearly all actives have a fitted effect of over 40% in size; note: potency is the fitted concentration of half-maximal effect
How it was run: as §3

[6] = qHTS RealTime-Glo MT Cell Viability Assay in HEK293 cells - 0 hour (AID 1224880); note: nearly all actives have a fitted effect of over 45% in size; note: potency is the fitted concentration of half-maximal effect
How it was run: (§4)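 Nonlytic bioluminescent viability monitoring. HEK293 at 600 cells/well with reagent; 5 h settle; compound transfer by pintool; plates held at 37 C and read at set time points.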

[7] = A CellTox Green Cytotoxicity Assay to monitor cytotoxicity in HEK293 cells - 32 hour (AID 1224881); note: nearly all actives have a fitted effect of over 40% in size; note: potency is the fitted concentration of half-maximal effect
How it was run: as §2

[8] = A CellTox Green Cytotoxicity Assay to monitor cytotoxicity in HepG2 cells - 0 hour (AID 1224882); note: nearly all actives have a fitted effect of over 35% in size; note: potency is the fitted concentration of half-maximal effect
How it was run: as §3

[9] = A CellTox Green Cytotoxicity Assay to monitor cytotoxicity in HepG2 cells - 32 hour (AID 1224883); note: nearly all actives have a fitted effect of over 50% in size; note: potency is the fitted concentration of half-maximal effect
How it was run: as §3

[10] = A CellTox Green Cytotoxicity Assay to monitor cytotoxicity in HEK293 cells - 8 hour (AID 1224884); note: nearly all actives have a fitted effect of over 35% in size; note: potency is the fitted concentration of half-maximal effect
How it was run: as §2

[11] = qHTS RealTime-Glo MT Cell Viability Assay in HEK293 cells - 24 hour (AID 1224886); note: nearly all actives have a fitted effect of over 50% in size; note: potency is the fitted concentration of half-maximal effect
How it was run: as §1

[12] = qHTS RealTime-Glo MT Cell Viability Assay in HEK293 cells - 8 hour (AID 1224887); note: nearly all actives have a fitted effect of over 50% in size; note: potency is the fitted concentration of half-maximal effect
How it was run: as §4

[13] = A CellTox Green Cytotoxicity Assay to monitor cytotoxicity in HEK293 cells - 16 hour (AID 1224888); note: nearly all actives have a fitted effect of over 35% in size; note: potency is the fitted concentration of half-maximal effect
How it was run: as §2

[14] = qHTS RealTime-Glo MT Cell Viability Assay in HepG2 cells - 0 hour (AID 1224889); note: nearly all actives have a fitted effect of over 50% in size; note: potency is the fitted concentration of half-maximal effect
How it was run: (§5)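 Tox21 10K library screened in qHTS format on HepG2 cells carrying RealTime-Glo reagents. Compounds were added after a 5 h preincubation, and the luminescent signal from continuous culture was measured repeatedly during 40 h treatment.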

[15] = A CellTox Green Cytotoxicity Assay to monitor cytotoxicity in HepG2 cells - 8 hour (AID 1224890); note: nearly all actives have a fitted effect of over 45% in size; note: potency is the fitted concentration of half-maximal effect
How it was run: as §3

[16] = qHTS RealTime-Glo MT Cell Viability Assay in HepG2 cells - 32 hour (AID 1224877); note: nearly all actives have a fitted effect of over 55% in size
How it was run: as §5

[17] = qHTS RealTime-Glo MT Cell Viability Assay in HepG2 cells - 16 hour (AID 1224885); note: nearly all actives have a fitted effect of over 50% in size
How it was run: as §5

[18] = qHTS assay to identify small molecule antagonists of the estrogen receptor alpha (ER-alpha) signaling pathway using the BG1 cell line in the presence of 0.1 nM 17-beta-estradiol - cell viability counter screen (AID 1259241); note: nearly all actives have a fitted effect of over 40% in size; note: potency is the fitted concentration of half-maximal effect
How it was run: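 Live-cell protease activity (CellTiter-Fluor fluorescence, 30 min) was read in the same wells after VM7Luc4E2 cells had been exposed to compounds with 0.1 nM 17beta-estradiol for 22 hr at 37C.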

[19] = qHTS RealTime-Glo MT Cell Viability Assay in HEK293 cells - 40 hour (AID 1224874); conditions: RealTime-Glo luminescence; max response: hits give low values; note: nearly all actives have a fitted effect of over 50% in size; note: potency is the fitted concentration of half-maximal effect
How it was run: as §4
% is set by controls: 0 for no effect and ±100 for the full control effect.

CCCCN(CCCC)CC(O)c1cc(Cl)cc2c1-c1ccc(Cl)cc1/C2=C/c1ccc(Cl)cc1 (stereo not drawn)
active: Potency [3] 21.3 µM | Potency [4] 23.9 µM | Potency [5] 23.9 µM | Potency [9] 23.9 µM | Potency [15] 13.4 µM
inactive: Potency [1] | Potency [2] | Potency [6] | Potency [7] | Potency [8] | Potency [10] | Potency [11] | Potency [12] | Potency [13] | Potency [14]

O=C(O)c1ccc2cc(C(=O)O)ccc2c1
inactive: Potency [1] | Potency [3] | Potency [16] | Potency [4] | Potency [5] | Potency [6] | Potency [7] | Potency [8] | Potency [9] | Potency [10] | Potency [17] | Potency [11] | Potency [12] | Potency [15] | Potency [18]

COc1cc(S(=O)(=O)O)c(C)cc1N=Nc1c(O)ccc2cc(S(=O)(=O)O)ccc12
inactive: Potency [1] | Potency [2] | Potency [3] | Potency [4] | Potency [5] | Potency [7] | Potency [8] | Potency [9] | Potency [10] | Potency [11] | Potency [12] | Potency [13] | Potency [15]
active: Potency [18] 21.7 µM

CCCc1ccc(OCC(=O)N2CCN(C(=O)COc3ccc(CCC)cc3OC)CC2)c(OC)c1
inactive: Potency [2] | Potency [6] | Potency [8] | Potency [13] | Potency [14] | Potency [15] | Potency [18]
active: Potency [1] 9.52 µM | Potency [19] 8.49 µM | Potency [4] 26.8 µM | Potency [5] 21.3 µM | Potency [9] 23.9 µM | Potency [11] 9.52 µM | Potency [12] 9.52 µM

C=Cc1ccccc1C=C
inactive: Potency [1] | max response [19] 16.3% | Potency [2] | Potency [3] | Potency [16] | Potency [4] | Potency [6] | Potency [7] | Potency [8] | Potency [9] | Potency [10] | Potency [17] | Potency [11] | Potency [12] | Potency [13] | Potency [14] | Potency [15] | Potency [18]

CCC(CC)C(C)CCOC(C)=O (stereo not drawn)
inactive: Potency [1] | Potency [2] | Potency [3] | Potency [16] | Potency [4] | Potency [5] | Potency [6] | Potency [7] | Potency [8] | Potency [9] | Potency [10] | Potency [17] | Potency [12] | Potency [13] | Potency [14] | Potency [15] | Potency [18]

Cc1ccc(-c2ccccc2)cc1
inactive: Potency [1] | Potency [2] | Potency [16] | Potency [6] | Potency [7] | Potency [8] | Potency [10] | Potency [17] | Potency [12] | Potency [13] | Potency [14] | Potency [18]
active: Potency [3] 49 µM | Potency [4] 43.6 µM | Potency [5] 43.6 µM | Potency [9] 43.6 µM | Potency [15] 49 µM

O=C(O)[C@H](O)[C@@H](O)[C@H](O[C@@H]1O[C@H](CO)[C@H](O)[C@H](O)[C@H]1O)[C@H](O)CO
inactive: Potency [1] | Potency [2] | Potency [3] | Potency [16] | Potency [4] | Potency [5] | Potency [6] | Potency [8] | Potency [9] | Potency [10] | Potency [17] | Potency [12] | Potency [13] | Potency [15] | Potency [18]

CC1(C)CCC[C@]2(C)[C@H]3CC(=O)O[C@]3(C)CC[C@@H]12
inactive: Potency [1] | Potency [3] | Potency [4] | Potency [5] | Potency [6] | Potency [8] | Potency [9] | Potency [10] | Potency [17] | Potency [11] | Potency [12] | Potency [15]
active: Potency [2] 49 µM | Potency [7] 49 µM

O=C1CCCCCCCCCCCCCCCO1
active: Potency [2] 24.5 µM | Potency [3] 43.6 µM | Potency [4] 43.6 µM | Potency [5] 43.6 µM | Potency [7] 24.5 µM | Potency [8] 38.9 µM | Potency [9] 43.6 µM | Potency [10] 43.6 µM | Potency [13] 24.5 µM | Potency [15] 43.6 µM
inactive: Potency [1] | Potency [16] | Potency [17] | Potency [11] | Potency [12] | Potency [14]

CCCC(=O)OCOC(=O)C1=C(C)NC(C)=C(C(=O)OC)C1c1cccc(Cl)c1Cl (stereo not drawn)
active: Potency [6] 9.52 µM | Potency [14] 10.7 µM
inactive: Potency [1] | max response [19] 2.11% | Potency [3] | Potency [16] | Potency [4] | Potency [5] | Potency [7] | Potency [8] | Potency [9] | Potency [10] | Potency [17] | Potency [12] | Potency [13] | Potency [15] | Potency [18]

COC(=O)c1ccccc1C
inactive: Potency [1] | Potency [3] | Potency [16] | Potency [4] | Potency [5] | Potency [7] | Potency [8] | Potency [9] | Potency [10] | Potency [17] | Potency [11] | Potency [12] | Potency [14] | Potency [15] | Potency [18]

CCOC(=O)Cn1cccc1-c1nc(-c2ccc(OC)cc2)c(-c2ccc(OC)cc2)s1
inactive: Potency [1] | max response [19] -5.42% | Potency [2] | Potency [3] | Potency [4] | Potency [5] | Potency [6] | Potency [8] | Potency [9] | Potency [10] | Potency [11] | Potency [12] | Potency [14] | Potency [15] | Potency [18]

O=C1CCc2ccc(OCCCCN3CCN(c4cccc(Cl)c4Cl)CC3)cc2N1
inactive: Potency [2] | Potency [3] | Potency [6] | Potency [7] | Potency [8] | Potency [10] | Potency [13] | Potency [14] | Potency [15]
active: Potency [1] 10.7 µM | Potency [19] 9.52 µM | Potency [5] 26.8 µM | Potency [9] 26.8 µM | Potency [11] 9.52 µM | Potency [12] 21.3 µM

Clc1nnc(Cl)c2ccccc12
inactive: Potency [1] | max response [19] -4.03% | Potency [2] | Potency [3] | Potency [4] | Potency [5] | Potency [7] | Potency [8] | Potency [9] | Potency [10] | Potency [17] | Potency [11] | Potency [12] | Potency [13] | Potency [14] | Potency [15]
